Assay in all cases: PBM; 200 nM protein, PBS
Common to all, as to conditions: dsDNA, one strand shown

Test [1] addresses T1, SIX6 (Homo sapiens, UniProt O95475 114-200, L167I).
T1 sequence: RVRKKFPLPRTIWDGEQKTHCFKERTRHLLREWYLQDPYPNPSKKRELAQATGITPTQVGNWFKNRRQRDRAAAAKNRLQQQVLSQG

Test [2] deals with T2, SIX6 (Homo sapiens, UniProt O95475 114-200, T139Q).
T2 sequence: T1 sequence with T26Q, I54L

In test [3] the target is T3, SIX6 (Homo sapiens, UniProt O95475 114-200, L167V).
T3 sequence: T1 sequence with I54V

Test [4] addresses HOXA4 (Homo sapiens, UniProt Q00056 201-287, W262R).
Test [5] deals with HOXC9 (Homo sapiens, UniProt P31274 178-260, K195R).
Sequence of HOXC9 (Homo sapiens, UniProt P31274 178-260, K195R) (P31274 178-260 K195R): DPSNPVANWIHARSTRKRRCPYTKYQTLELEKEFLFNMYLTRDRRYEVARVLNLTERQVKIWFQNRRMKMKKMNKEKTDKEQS
Test [6] deals with HOXB6 (Homo sapiens, UniProt P17509 132-218, K202E).
Sequence of HOXB6 (Homo sapiens, UniProt P17509 132-218, K202E) (P17509 132-218 K202E): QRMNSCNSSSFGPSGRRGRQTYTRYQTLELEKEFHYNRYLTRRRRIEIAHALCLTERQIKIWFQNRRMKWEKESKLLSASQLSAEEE
Test [7] deals with HOXA4 (Homo sapiens, UniProt Q00056 201-287, R217L).
Sequence of HOXA4 (Homo sapiens, UniProt Q00056 201-287, R217L) (Q00056 201-287 R217L): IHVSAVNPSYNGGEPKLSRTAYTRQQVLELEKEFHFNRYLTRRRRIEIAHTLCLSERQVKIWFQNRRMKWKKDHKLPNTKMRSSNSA
For test [8], the target named is HOXC9 (Homo sapiens, UniProt P31274 178-260).
Sequence of HOXC9 (Homo sapiens, UniProt P31274 178-260) (P31274 178-260): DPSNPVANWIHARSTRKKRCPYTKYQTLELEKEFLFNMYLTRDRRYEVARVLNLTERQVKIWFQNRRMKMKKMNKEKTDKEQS
Test [9] has as its target ALX1 (Homo sapiens, UniProt Q15699 118-204, L144V).
For test [10], the target named is ALX3 (Homo sapiens, UniProt O95076 139-225, N203Q).
Sequence of ALX3 (Homo sapiens, UniProt O95076 139-225, N203Q) (O95076 139-225 N203Q): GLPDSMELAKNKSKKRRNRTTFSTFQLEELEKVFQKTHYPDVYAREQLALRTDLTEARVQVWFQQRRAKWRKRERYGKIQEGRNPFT
The target of test [11] is HOXC9 (Homo sapiens, UniProt P31274 178-260, R193K).
Sequence of HOXC9 (Homo sapiens, UniProt P31274 178-260, R193K) (P31274 178-260 R193K): as the sequence (P31274 178-260) above, with R16K counted along it
In test [12] the target is ALX1 (Homo sapiens, UniProt Q15699 118-204, L144R).
Sequence of ALX1 (Homo sapiens, UniProt Q15699 118-204, L144R) (Q15699 118-204 L144R): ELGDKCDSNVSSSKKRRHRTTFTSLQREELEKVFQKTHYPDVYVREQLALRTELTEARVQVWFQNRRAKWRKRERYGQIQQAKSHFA
In test [13] the target is HOXA4 (Homo sapiens, UniProt Q00056 201-287).
Sequence of HOXA4 (Homo sapiens, UniProt Q00056 201-287) (Q00056 201-287): as the sequence (Q00056 201-287 R217L) above, with L17R counted along it
Test [14] deals with ALX3 (Homo sapiens, UniProt O95076 139-225).
Sequence of ALX3 (Homo sapiens, UniProt O95076 139-225) (O95076 139-225): as the sequence (O95076 139-225 N203Q) above, with Q65N counted along it
In test [15] the target is ALX3 (Homo sapiens, UniProt O95076 139-225, L168Q).
Sequence of ALX3 (Homo sapiens, UniProt O95076 139-225, L168Q) (O95076 139-225 L168Q): as the sequence (O95076 139-225 N203Q) above, with L30Q, Q65N counted along it
Test [16] concerns the target HOXC9 (Homo sapiens, UniProt P31274 178-260, R222W).
Test [17] has as its target ALX3 (Homo sapiens, UniProt O95076 139-225, L168V).
For test [18], the target named is ALX1 (Homo sapiens, UniProt Q15699 118-204).
Sequence of ALX1 (Homo sapiens, UniProt Q15699 118-204) (Q15699 118-204): as the sequence (Q15699 118-204 L144R) above, with R27L counted along it
Test [19] has as its target HOXA4 (Homo sapiens, UniProt Q00056 201-287, W262F).
For test [20], the target named is ALX3 (Homo sapiens, UniProt O95076 139-225, N203S).
Sequence of ALX3 (Homo sapiens, UniProt O95076 139-225, N203S) (O95076 139-225 N203S): as the sequence (O95076 139-225 N203Q) above, with Q65S counted along it
In test [21] the target is HOXB6 (Homo sapiens, UniProt P17509 132-218).
Sequence of HOXB6 (Homo sapiens, UniProt P17509 132-218) (P17509 132-218): as the sequence (P17509 132-218 K202E) above, with E71K counted along it
Test [22] concerns the target T4, PAX4 (Homo sapiens, UniProt O43316 9-242, R200K).
T4 sequence: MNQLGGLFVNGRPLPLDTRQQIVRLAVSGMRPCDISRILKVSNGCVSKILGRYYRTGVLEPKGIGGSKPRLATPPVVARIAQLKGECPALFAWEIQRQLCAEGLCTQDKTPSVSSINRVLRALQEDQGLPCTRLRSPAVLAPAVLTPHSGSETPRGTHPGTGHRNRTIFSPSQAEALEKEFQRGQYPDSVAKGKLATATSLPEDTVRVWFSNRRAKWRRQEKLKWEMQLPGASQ

The target in test [23] is PRRX1 (Homo sapiens, UniProt P54821 80-166, F113S).
Sequence of PRRX1 (Homo sapiens, UniProt P54821 80-166, F113S) (P54821 80-166 F113S): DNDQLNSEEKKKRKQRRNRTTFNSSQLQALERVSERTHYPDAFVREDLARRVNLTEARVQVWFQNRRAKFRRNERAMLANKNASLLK
The target in test [24] is T5, PAX4 (Homo sapiens, UniProt O43316 9-242).
T5 sequence: T4 sequence with K192R

Test [25] concerns the target MSX2 (Homo sapiens, UniProt P35548 130-214, R199I).
Test [26] addresses T6, PAX4 (Homo sapiens, UniProt O43316 9-242, R200Q).
T6 sequence: T4 sequence with K192Q

Test [27] has as its target T7, PAX4 (Homo sapiens, UniProt O43316 9-242, F177V).
T7 sequence: T4 sequence with F169V, K192R

The target of test [28] is MSX2 (Homo sapiens, UniProt P35548 130-214).
Sequence of MSX2 (Homo sapiens, UniProt P35548 130-214) (P35548 130-214): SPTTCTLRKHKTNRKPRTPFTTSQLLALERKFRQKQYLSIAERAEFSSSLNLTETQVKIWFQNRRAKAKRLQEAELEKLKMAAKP
Test [29] has as its target T8, PAX4 (Homo sapiens, UniProt O43316 9-242, F177Y).
T8 sequence: T4 sequence with F169Y, K192R

Test [30] has as its target MSX2 (Homo sapiens, UniProt P35548 130-214, F161Y).
Test [31] has as its target T9, PAX4 (Homo sapiens, UniProt O43316 9-242, R227W).
T9 sequence: T4 sequence with K192R, R219W

Test [32] has as its target PRRX1 (Homo sapiens, UniProt P54821 80-166).
In test [33] the target is HOXC10 (Homo sapiens, UniProt Q9NYD6 254-340).
Sequence of HOXC10 (Homo sapiens, UniProt Q9NYD6 254-340) (Q9NYD6 254-340): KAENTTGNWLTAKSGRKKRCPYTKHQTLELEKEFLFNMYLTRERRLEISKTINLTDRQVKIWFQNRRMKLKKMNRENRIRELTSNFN
The target in test [34] is HOXA2 (Homo sapiens, UniProt O43364 129-215, R185T).
Sequence of HOXA2 (Homo sapiens, UniProt O43364 129-215, R185T) (O43364 129-215 R185T): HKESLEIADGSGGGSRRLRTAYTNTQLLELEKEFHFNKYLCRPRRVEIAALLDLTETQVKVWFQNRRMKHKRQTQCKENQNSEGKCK
The target in test [35] is T10, NKX2-6 (Homo sapiens, UniProt A6NCS4 118-204).
T10 sequence: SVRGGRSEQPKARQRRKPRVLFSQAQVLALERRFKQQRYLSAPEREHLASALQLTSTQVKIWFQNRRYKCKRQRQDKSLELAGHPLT

Test [36] addresses HOXA2 (Homo sapiens, UniProt O43364 129-215, R185K).
Test [37] has as its target HOXC10 (Homo sapiens, UniProt Q9NYD6 254-340, K271E).
Test [38] addresses T11, NKX2-6 (Homo sapiens, UniProt A6NCS4 118-204, F151L).
T11 sequence: T10 sequence with F34L

Test [39] concerns the target HOXA2 (Homo sapiens, UniProt O43364 129-215, Y150S).
In test [40] the target is HOXA2 (Homo sapiens, UniProt O43364 129-215).
Sequence of HOXA2 (Homo sapiens, UniProt O43364 129-215) (O43364 129-215): as the sequence (O43364 129-215 R185T) above, with T57R counted along it

Where a chain is given by its changes, count along the chain named.

Sequence of HOXA4 (Homo sapiens, UniProt Q00056 201-287, W262F) (Q00056 201-287 W262F): as the sequence (Q00056 201-287 R217L) above, with L17R, W62F counted along it
Sequence of HOXA4 (Homo sapiens, UniProt Q00056 201-287, W262R) (Q00056 201-287 W262R): as the sequence (Q00056 201-287 R217L) above, with L17R, W62R counted along it
Sequence of ALX3 (Homo sapiens, UniProt O95076 139-225, L168V) (O95076 139-225 L168V): as the sequence (O95076 139-225 N203Q) above, with L30V, Q65N counted along it
Sequence of HOXC9 (Homo sapiens, UniProt P31274 178-260, R222W) (P31274 178-260 R222W): as the sequence (P31274 178-260) above, with R45W counted along it
Sequence of PRRX1 (Homo sapiens, UniProt P54821 80-166) (P54821 80-166): as the sequence (P54821 80-166 F113S) above, with S34F counted along it
Sequence of HOXA2 (Homo sapiens, UniProt O43364 129-215, R185K) (O43364 129-215 R185K): as the sequence (O43364 129-215 R185T) above, with T57K counted along it
Sequence of MSX2 (Homo sapiens, UniProt P35548 130-214, F161Y) (P35548 130-214 F161Y): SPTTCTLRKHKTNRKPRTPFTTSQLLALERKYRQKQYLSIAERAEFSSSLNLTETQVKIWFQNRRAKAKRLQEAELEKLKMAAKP
Sequence of ALX1 (Homo sapiens, UniProt Q15699 118-204, L144V) (Q15699 118-204 L144V): as the sequence (Q15699 118-204 L144R) above, with R27V counted along it
Sequence of HOXC10 (Homo sapiens, UniProt Q9NYD6 254-340, K271E) (Q9NYD6 254-340 K271E): as the sequence (Q9NYD6 254-340) above, with K18E counted along it
Sequence of MSX2 (Homo sapiens, UniProt P35548 130-214, R199I) (P35548 130-214 R199I): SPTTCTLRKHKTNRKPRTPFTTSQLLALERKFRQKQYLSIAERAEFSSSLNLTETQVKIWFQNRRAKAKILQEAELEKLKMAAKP
Sequence of HOXA2 (Homo sapiens, UniProt O43364 129-215, Y150S) (O43364 129-215 Y150S): as the sequence (O43364 129-215 R185T) above, with Y22S, T57R counted along it

For CAGATATC, the binding signal in the test with SIX6 [1] is 11.1 upbm affinity estimate (log intensity, higher = more binding, comparable within an allelic series); in the test with SIX6 [2] it was 11.1 upbm affinity estimate (log intensity, higher = more binding, comparable within an allelic series); with SIX6 [3], 10.8 upbm affinity estimate (log intensity, higher = more binding, comparable within an allelic series).

Consider CCGGACGG, for which the binding signal with HOXA4 [4] is 9.78 upbm affinity estimate (log intensity, higher = more binding, comparable within an allelic series); with HOXC9 [5], 9.56 upbm affinity estimate (log intensity, higher = more binding, comparable within an allelic series); with HOXB6 [6], 8.96 upbm affinity estimate (log intensity, higher = more binding, comparable within an allelic series); with HOXA4 [7], 9.81 upbm affinity estimate (log intensity, higher = more binding, comparable within an allelic series); with HOXC9 [8] it was 9.65 upbm affinity estimate (log intensity, higher = more binding, comparable within an allelic series); with ALX1 [9] it was 6.5 upbm affinity estimate (log intensity, higher = more binding, comparable within an allelic series). The binding signal in the test with ALX3 [10] is 7.77 upbm affinity estimate (log intensity, higher = more binding, comparable within an allelic series); in the test with HOXC9 [11], 9.6 upbm affinity estimate (log intensity, higher = more binding, comparable within an allelic series); with ALX1 [12] it was 6.53 upbm affinity estimate (log intensity, higher = more binding, comparable within an allelic series); with HOXA4 [13] it was 9.9 upbm affinity estimate (log intensity, higher = more binding, comparable within an allelic series); in the test with ALX3 [14] it was 7.87 upbm affinity estimate (log intensity, higher = more binding, comparable within an allelic series); with ALX3 [15], 7.82 upbm affinity estimate (log intensity, higher = more binding, comparable within an allelic series). Further, the binding signal was 9.76 upbm affinity estimate (log intensity, higher = more binding, comparable within an allelic series) in the test with HOXC9 [16]; 7.73 upbm affinity estimate (log intensity, higher = more binding, comparable within an allelic series) in the test with ALX3 [17]; 6.67 upbm affinity estimate (log intensity, higher = more binding, comparable within an allelic series) with ALX1 [18]; 9.82 upbm affinity estimate (log intensity, higher = more binding, comparable within an allelic series) with HOXA4 [19]; 7.72 upbm affinity estimate (log intensity, higher = more binding, comparable within an allelic series) with ALX3 [20]; 9.05 upbm affinity estimate (log intensity, higher = more binding, comparable within an allelic series) with HOXB6 [21].

As to TAATTTGA, the binding signal in the test with HOXA4 [4] was 10.4 upbm affinity estimate (log intensity, higher = more binding, comparable within an allelic series); in the test with PAX4 [22], 11.7 upbm affinity estimate (log intensity, higher = more binding, comparable within an allelic series); in the test with PRRX1 [23] it was 10.7 upbm affinity estimate (log intensity, higher = more binding, comparable within an allelic series); with PAX4 [24], 12.2 upbm affinity estimate (log intensity, higher = more binding, comparable within an allelic series); in the test with HOXA4 [7], 11.4 upbm affinity estimate (log intensity, higher = more binding, comparable within an allelic series); with MSX2 [25], 12.2 upbm affinity estimate (log intensity, higher = more binding, comparable within an allelic series). For the same sequence, the binding signal with PAX4 [26] is 11.9 upbm affinity estimate (log intensity, higher = more binding, comparable within an allelic series); with PAX4 [27], 10.5 upbm affinity estimate (log intensity, higher = more binding, comparable within an allelic series); with HOXA4 [13] it was 12.8 upbm affinity estimate (log intensity, higher = more binding, comparable within an allelic series); with MSX2 [28], 13.4 upbm affinity estimate (log intensity, higher = more binding, comparable within an allelic series); with PAX4 [29], 10.9 upbm affinity estimate (log intensity, higher = more binding, comparable within an allelic series); with MSX2 [30] it was 13 upbm affinity estimate (log intensity, higher = more binding, comparable within an allelic series). Also, the binding signal with PAX4 [31] is 10.9 upbm affinity estimate (log intensity, higher = more binding, comparable within an allelic series); with HOXA4 [19], 10.8 upbm affinity estimate (log intensity, higher = more binding, comparable within an allelic series); with PRRX1 [32] it was 13.2 upbm affinity estimate (log intensity, higher = more binding, comparable within an allelic series).

On to AGCCACGG, for which the binding signal with HOXA4 [4] was 9.87 upbm affinity estimate (log intensity, higher = more binding, comparable within an allelic series); with HOXC9 [5], 9.64 upbm affinity estimate (log intensity, higher = more binding, comparable within an allelic series); with HOXA4 [7], 9.72 upbm affinity estimate (log intensity, higher = more binding, comparable within an allelic series); with HOXC9 [8], 9.71 upbm affinity estimate (log intensity, higher = more binding, comparable within an allelic series); with ALX3 [10], 7.72 upbm affinity estimate (log intensity, higher = more binding, comparable within an allelic series); in the test with HOXC9 [11], 9.61 upbm affinity estimate (log intensity, higher = more binding, comparable within an allelic series). The binding signal with HOXA4 [13] was 9.87 upbm affinity estimate (log intensity, higher = more binding, comparable within an allelic series); with ALX3 [14], 7.83 upbm affinity estimate (log intensity, higher = more binding, comparable within an allelic series); with ALX3 [15], 7.8 upbm affinity estimate (log intensity, higher = more binding, comparable within an allelic series); with HOXC9 [16], 9.71 upbm affinity estimate (log intensity, higher = more binding, comparable within an allelic series); with ALX3 [17], 7.72 upbm affinity estimate (log intensity, higher = more binding, comparable within an allelic series); with HOXA4 [19], 9.91 upbm affinity estimate (log intensity, higher = more binding, comparable within an allelic series). In addition, the binding signal in the test with ALX3 [20] was 7.74 upbm affinity estimate (log intensity, higher = more binding, comparable within an allelic series).

Regarding GCCCCGAC, the binding signal in the test with HOXA4 [4] is 9.84 upbm affinity estimate (log intensity, higher = more binding, comparable within an allelic series); in the test with HOXC10 [33] it was 10.1 upbm affinity estimate (log intensity, higher = more binding, comparable within an allelic series); with PRRX1 [23], 9.25 upbm affinity estimate (log intensity, higher = more binding, comparable within an allelic series); with HOXA2 [34], 7.21 upbm affinity estimate (log intensity, higher = more binding, comparable within an allelic series); with HOXA4 [7] it was 9.94 upbm affinity estimate (log intensity, higher = more binding, comparable within an allelic series); in the test with NKX2-6 [35] it was 9.63 upbm affinity estimate (log intensity, higher = more binding, comparable within an allelic series). The binding signal with HOXA2 [36] is 10.4 upbm affinity estimate (log intensity, higher = more binding, comparable within an allelic series); in the test with HOXA4 [13] it was 9.87 upbm affinity estimate (log intensity, higher = more binding, comparable within an allelic series); with HOXC10 [37], 10.1 upbm affinity estimate (log intensity, higher = more binding, comparable within an allelic series); with NKX2-6 [38], 9.35 upbm affinity estimate (log intensity, higher = more binding, comparable within an allelic series); with HOXA2 [39] it was 10.5 upbm affinity estimate (log intensity, higher = more binding, comparable within an allelic series); with HOXA4 [19] it was 10.1 upbm affinity estimate (log intensity, higher = more binding, comparable within an allelic series). The binding signal was 9.52 upbm affinity estimate (log intensity, higher = more binding, comparable within an allelic series) with PRRX1 [32] and 7.3 upbm affinity estimate (log intensity, higher = more binding, comparable within an allelic series) with HOXA2 [40].

The record behind these values is PMC11006913.
